HTT aggregate: mutant huntingtin aggregation inhibition; PC12 HttQ103-GFP aggregates, Acumen cytometry, 40 h; Potency, µM (top dose mostly 46.1 µM), for inactives: at the highest dose activity change, negative = inhibition, actives largely listed as inhibitors; 220,000 compounds, 1.1% hits; further: on the % scale 0 is the no-effect control and ±100 the full control effect; nearly all actives have a fitted effect of over 60% in size
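Multiplexed with ATP-based cell death, this channel scores GFP aggregates in PC12 cells expressing inducible HTTex1-Q103-GFP. Induction used 100 nM tebufenozide; compounds were tested in concentration series.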
ALDH1A1 block: ALDH1A1 (human) enzyme inhibition; Purified ALDH1A1, NADH fluorescence, propionaldehyde substrate; Potency, µM (highest dose often 75.3 µM), inactives show at the top dose activity, negative = inhibition, usual class: inhibitors; 220,000 compounds, 7.3% hits; active means well fitted inhibition curve with a large enough effect, not every such curve was filed as active; inconclusive means small, poorly fitted or top-dose-only effect, or another doubt; inactive means no such curve, though single readings can be large or run the other way;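 further: plate controls were no enzyme wells and a reference inhibitor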
Target sequence (P00352 whole entry, looked up): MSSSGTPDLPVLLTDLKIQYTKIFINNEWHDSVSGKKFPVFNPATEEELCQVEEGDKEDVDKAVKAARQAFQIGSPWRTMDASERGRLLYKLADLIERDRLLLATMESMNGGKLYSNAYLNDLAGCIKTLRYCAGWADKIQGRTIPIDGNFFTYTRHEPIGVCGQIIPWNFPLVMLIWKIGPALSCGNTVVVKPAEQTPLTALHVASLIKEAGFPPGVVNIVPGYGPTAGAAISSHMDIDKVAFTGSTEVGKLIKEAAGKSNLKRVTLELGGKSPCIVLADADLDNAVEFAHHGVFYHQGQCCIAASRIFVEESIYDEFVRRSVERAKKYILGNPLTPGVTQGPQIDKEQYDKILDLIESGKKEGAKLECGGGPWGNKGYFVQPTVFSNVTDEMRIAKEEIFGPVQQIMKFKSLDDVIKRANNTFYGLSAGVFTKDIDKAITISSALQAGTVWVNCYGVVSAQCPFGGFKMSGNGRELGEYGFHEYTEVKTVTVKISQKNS
Lamin A splicing: modulators of lamin A splicing; HeLa LMNA splicing GFP/RFP minigene ratio, 48 h; Potency, µM (doses to about 46.1 µM), for inactives: at the highest dose ratio change, negative = inhibition, actives largely listed as inhibitors; 200,000 compounds, 0.01% hits; AID 1487; active means well fitted inhibition curve with a large enough effect in the signal ratio, with a control signal flat, not every such curve was filed as active; inconclusive means small, poorly fitted or top-dose-only effect, or effect the other way, or a change in a side signal; the % refers to the signal ratio; further: on the % scale 0 is the no-effect control and ±100 the full control effect
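Read-out is the ratio of GFP to DsRed2 object intensity, acquired by 488 nm laser-scanning cytometry on HeLa lamin A-EGFP minigene reporter cells. Compound incubation 48 hrs at 37 °C in Opti-MEM with 2% FBS; DMSO 0.5% final.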
HTT ATP protect: protects HTT-Q103 PC12 cells, measured by ATP. Potency, µM (doses to about 56.4 µM), for inactives: cytoprotection (ATP increase), actives largely listed as activators. AID 1471. 230,000 compounds, 0.14% hits. PC12 HTT-Q103 induced, cytoprotection, ATP luminescence, 40 h; further: % of control where 0% means no effect; nearly all actives have a fitted effect of over 45% in size
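Cells were plated at 1500 per well in phenol red-free DMEM with 5% equine and 5% calf serum. Tebufenozide (100 nM final) and compounds were added, then ATPlite reagent, and luminescence was read.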
HPGD inh: blocks human HPGD enzyme activity; purified HPGD, NADH fluorescence kinetic, PGE2 substrate; Potency, µM, for the others: top-dose activity change, negative = inhibition, actives largely listed as inhibitors; 150,000 compounds, 4.3% hits; AID 894; active means well fitted inhibition curve with a large enough effect, not every such curve was filed as active; inconclusive means small, poorly fitted or top-dose-only effect, or another doubt; inactive means no such curve, though single readings can be large or run the other way; further: on the % scale 0 is the no-effect control and ±100 the full control effect
Target sequence (P15428 whole entry, looked up): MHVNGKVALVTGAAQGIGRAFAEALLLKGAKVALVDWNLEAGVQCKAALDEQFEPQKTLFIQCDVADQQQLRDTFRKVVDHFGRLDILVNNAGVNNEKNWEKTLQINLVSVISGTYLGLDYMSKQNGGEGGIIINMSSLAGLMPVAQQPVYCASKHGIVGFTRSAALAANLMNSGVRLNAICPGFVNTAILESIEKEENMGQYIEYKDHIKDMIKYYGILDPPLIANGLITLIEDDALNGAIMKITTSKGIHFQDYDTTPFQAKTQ
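NADH formation kinetics: reaction with 30 uM PGE2 and 1 mM NAD+ (final), 20 nM enzyme, Tris-HCl pH 8 with Tween 20, after 15 min compound preincubation at room temperature. Fluorescence change, last versus first of five reads.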
* hit, by the source's call; ? = inconclusive; nt = not tested or not shown; [ ] = dose if it differs, or a comment. Hits are enriched below; roughly 8.8% of the tested compounds scored in any of these assays. Unless noted, the call rests on the fitted dose curve; in most records, active means well fitted curve in the direction sought with a large enough effect; inconclusive means small, poorly fitted or top-dose-only effect, or another doubt; inactive means no such curve, though single readings can be large; an effect the other way counts as inactive or inconclusive. Potency means the concentration at half of the fitted maximal effect.

SMILES	HTT aggregate	ALDH1A1 block	Lamin A splicing	HTT ATP protect	HPGD inh
Cc1ccc(Cn2nc(C)c(NC(=O)CCCn3nc([N+](=O)[O-])c(Cl)c3C)c2C)cc1	5.7%	?	-4.7%	43.1%[10 µM]	-2.9%
Cc1ccc(C(=O)NC(N2CCCC2)C(Cl)(Cl)Cl)cc1 (configuration not stated)	-2.4%	-11.4%	10.4%	0.6%	?
Cc1ccc(NC(=O)CC2SC(=O)N(c3ccccc3)C2=O)cc1 (configuration not stated)	2.4%	10µM*	-17.7%	-9.9%[10 µM]	-29.5%
CC1(C)CC(=O)c2cnc(NCC3CCCO3)nc2C1 (configuration not stated)	-4.2%	?	3.0%	-7.7%[0.074 µM]	22.4µM*
COc1ccccc1NC(=O)C1=C(C)Nc2nc(CCCO)nn2C1c1ccc2c(c1)OCO2 (configuration not stated)	19.4%	14.1µM*	2.3%	-9.8%	?
O=C(Nc1nc(-c2cccnc2)cs1)c1ccccc1[N+](=O)[O-]	3.1%	12.5%	?	-2.3%	nt
C=CCn1c(SCC#N)nc2c(c1=O)C(C)(C)Cc1ccccc1-2	10µM*	?	-0.1%	-12.0%[10 µM]	-1.1%
Cc1ccc(NC2=C(NCCO)C(=O)c3ccccc3C2=O)cc1	-15.9%	22.4µM*	?	3.5%[10 µM]	-2.5%
Cc1ccc(S(=O)(=O)Nc2ccc(O)c(Sc3ncn[nH]3)c2)cc1	nt	?	15.6%[46 µM]	nt	nt
O=C(O)/C(=C\c1ccccc1Cl)c1ccc(S(=O)(=O)N2CCCCC2)s1	-2.7%	?	-24.2%	3.9%[10 µM]	nt
COC(=O)N[C@@H](/C=C/c1ccccc1)[C@@H](C)[N+](=O)[O-]	nt	4.9%	nt	?	-8.9%
Cc1cccc(C(=O)N[C@H](C(=O)Nc2nc3ccc(S(C)(=O)=O)cc3s2)C(C)C)c1	6.2%[9.22 µM]	16.1%	?	-31.6%	nt
Cc1ccc2c(c1)C(CCN)C(=O)N2Cc1ccccc1 (configuration not stated)	13.0%	31.6µM*	8.7%	-0.3%	-6.1%
CC1=NN(c2ccc(C(=O)OC(C)C)cc2)C(=O)/C1=C\C=C\c1ccco1	12.0%	?	-5.5%	-23.6%[10 µM]	-22.6%
O=C1CSC(=Nc2ccccc2Cl)N1	2.7%	?	3.3%	-2.7%	15.8µM*
CCOC(=O)c1c(C)c(C(=O)NCC2CCCO2)c(C)n1CC (configuration not stated)	5.4%	?	20.4%	9.5%[1.9 µM]	22.4µM*
O=C1CSC(c2cn(-c3ccccc3)nc2-c2cc3ccccc3o2)N1Cc1ccccc1 (configuration not stated)	-1.4%[9.22 µM]	?	0.7%	3.6%	?
O=c1[nH]c(C2CCCN(S(=O)(=O)c3ccc(F)cc3)C2)nc2c1nnn2Cc1ccccc1 (configuration not stated)	-5.6%	14.1µM*	12.5%	-32.8%	12.6µM*
COc1ccc(NC(=O)C/C(C)=N/NC(=O)c2ccncc2)c([N+](=O)[O-])c1	-15.1%	3.55µM*	nt	-71.5%	nt
COc1ccc(-c2noc(-c3ccc(Cl)cc3[N+](=O)[O-])n2)cc1OC	5.2%	-8.4%	-22.1%	-8.6%[10 µM]	17.8µM*
O=C1c2ccccc2C(=O)C1(O)O	nt	1.19µM*	nt	19.9%	-6.7%
COc1cc(C(=O)Oc2ccccc2/C=N/NC(=O)c2ccc(Cl)cc2)cc(OC)c1OC	2.82µM*	-4.1%	?	-88.2%[10 µM]	-17.0%
COc1ccc(N(CC(=O)Nc2c(C)cccc2C)S(=O)(=O)c2ccccc2[N+](=O)[O-])c(OC)c1	-26.3%[9.22 µM]	-6.3%	nt	-24.9%[10 µM]	nt
O=C(Cc1ccc(Cl)cc1)N1CCN(C(=O)c2ccco2)CC1	3.6%	-5.6%	1.7%	-16.4%	0.1%
Cc1ccc(CN(Cc2cccnc2)C(=O)CN2C(=O)COc3ccccc32)o1	-7.6%	28.2µM*	-3.6%	-16.9%	-8.9%
SMILES	HTT aggregate	ALDH1A1 block	Lamin A splicing	HTT ATP protect	HPGD inh
Cc1ccc(CNC(=O)Cc2cccs2)cc1	11.4%	5.2%	7.8%	-29.0%	15.8µM*
COc1ccc(OC)c(CCNC(=O)CCCn2c(=O)c3cccn3c3ccc(F)cc32)c1	nt	nt	22.6%[46 µM]	nt	nt
Cc1ccc(-c2nc3ccccc3c(C(=O)NCc3cccs3)c2C)cc1	2.5%	23.8µM*	-3.0%	-24.3%	-26.6%
Nc1ccc(N2C(=O)c3ccccc3C2=O)c(Cl)c1	nt	-5.1%	?	-3.6%[1.9 µM]	4.5%
O=C1CN2NC(=S)N(c3ccccc3)C2=CN1c1ccc(Cl)cc1	?	8.3%	-3.5%[46 µM]	-18.8%	nt
O=C(Nc1cccc(F)c1)N1CCC2(CC1)CCN(C(=O)c1ccco1)CC2	nt	1.3%	nt	?	-3.9%
COC(=O)CC1c2ccccc2C(Cc2ccc(OC)cc2)C(C)N1C(=O)OC (configuration not stated)	nt	9.2%[13.5 µM]	-1.8%[9.22 µM]	-19.6%[10 µM]	-6.2%
Cc1cc(=O)oc(C)c1C(=O)OCC(=O)c1ccccc1	6.4%	15.8µM*	17.8%	-3.6%[10 µM]	?
O=C(NC1CCCC1)O[C@@H]1C(=O)c2cc(Br)ccc2O[C@H]1c1ccc2c(c1)OCO2	nt	-5.5%	nt	?	-6.3%
COc1ccc(NC(=O)N2CC3(CCN(C(=O)c4cccc(F)c4)CC3)C2)cc1	nt	?	nt	?	-9.8%
COc1ccc2c(=O)c(-c3ccccc3)c(C)oc2c1	-14.3%	?	7.2%	-25.2%	-8.5%
O=[N+]([O-])c1ccc(CSc2nnc(Cc3ccccc3)o2)cc1	-13.7%[9.22 µM]	nt	nt	-5.2%[10 µM]	nt
COc1ccc(-n2nnnc2SCC(=O)Nc2ccc3c(c2)OCCO3)c(OC)c1	-32.8%	7.08µM*	?	0.7%	-10.4%
CCC(C)c1ccc(NC(=O)CSc2nncn2N)cc1 (configuration not stated)	14.6%	?	-9.8%	6.6%	-15.5%
CC(CCc1ccccc1)NS(=O)(=O)c1ccccc1 (configuration not stated)	-14.3%	10µM*	5.0%	4.9%	-10.6%
CCOc1ccc(-n2c(SC(C)C(=O)OC)nc3c([nH]c4ccccc43)c2=O)cc1 (configuration not stated)	nt	nt	10.1%[46 µM]	nt	nt
CCOc1ccccc1CNC(=O)c1ccc2nc(Cc3ccc(OC)cc3)oc2c1	nt	nt	-11.3%[46 µM]	nt	nt
CC(=O)c1ccc(N2CCN(C(=O)c3ccc(Br)cc3)CC2)c(F)c1	-11.9%	10µM*	-2.6%	-6.5%	28.2µM*
Cc1ccc(-n2nc(C)c3c(C(=O)Nc4ccc(Br)c(C)c4)cc(C)nc32)cc1	nt	nt	9.9%[46 µM]	nt	nt
CC(C)Cn1c(-c2csc3c2CCCC3)n[nH]c1=S	-21.4%	35.5µM*	7.2%	-8.4%	28.2µM*
Cc1oc(-c2ccccc2Cl)nc1CSc1nc2ncccc2[nH]1	nt	nt	-8.9%[46 µM]	nt	nt
O=C(c1ccccc1)c1ccc(OCCOCCN2CCN(Cc3ccccc3)CC2)cc1	nt	17.8µM*	-0.8%[46 µM]	nt	nt
O=C(NC(NNc1ccc([N+](=O)[O-])cc1)(C(F)(F)F)C(F)(F)F)c1ccc(Cl)cc1	?	?	-1.9%	-37.2%	15.8µM*
CCCc1ccc(-c2c(C)sc(N)c2C#N)cc1	-13.9%	20µM*	-2.4%	-27.5%	-25.8%

Compound activity from PubChem.
